Values joined by “and” are separate entries in the source; they are usually repeats but may differ in a detail not shown here. Equal entries are not always repeated. Structures can show the parent of a compound that is named as a salt.
What was measured:
Test in all cases: cell viability relative to vehicle control; higher = less cytotoxic
Settings in all cases: 10 µM
[1] = tested on: K562
Summary of the method: (§1)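 CRISPR-edited mutant clones and isogenic wild-type clones from four leukaemia lines were screened against Selleck bioactive, kinase and epigenetic probe libraries, with identity-inconsistent compounds excluded. Each compound was acoustically dispensed at a single 10 µM dose into 384-well plates holding 2000 cells in 50 µL medium per well. After 48 h the supernatant was removed and CellTiter-Glo luminescence was read. Viability was expressed as percent of the on-plate vehicle control and analysed in Genedata Screener.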

[2] = tested on: MARIMO
Summary of the method: as §1

[3] = tested on: MOLM14
Summary of the method: as §1

[4] = tested on: OCI-AML2
Summary of the method: as §1

Row | SMILES | cell viability ([1]; SRSF2 genotype: SRSF2 P95H/wt) | cell viability ([1]; SRSF2 genotype: SRSF2 wt/wt) [%] | cell viability ([2]; SRSF2 genotype: SRSF2 P95H/wt) [%] | cell viability ([2]; SRSF2 genotype: SRSF2 wt/wt) [%] | cell viability ([3]; SRSF2 genotype: SRSF2 P95H/wt) [%] | cell viability ([3]; SRSF2 genotype: SRSF2 wt/wt) [%] | cell viability ([4]; SRSF2 genotype: P95H/wt) [%] | cell viability ([4]; SRSF2 genotype: wt/wt) [%]
1 | O=C(Nc1nc2cccc(-c3ccc(CN4CCS(=O)(=O)CC4)cc3)n2n1)C1CC1 | 89.3% and 94.9% | 84.5 | 71.2 | 73 | 48.1 | 45.3 | 20.1 | 41.7
2 | CC1=C(/C=C/C(C)=C/C=C/C(C)=C/C(=O)O)C(C)(C)CCC1 [All-trans Retinoic Acid (Tretinoin)] | 88.7% and 90.3% | 93 | 68.7 | 73.6 | 54.2 | 75.3 | 11.3 | 37.4
3 | CNCCc1ccccn1 [Betahistine] | 102% and 100% | 102 | 100 | 103 | 101 | 105 | 102 | 105
4 | O=c1[nH]c2ccccc2n1CCN1CCN(c2cccc(C(F)(F)F)c2)CC1 [Flibanserin] | 89.2% and 98.9% | 91.8 | 96.9 | 110 | 101 | 102 | 91 | 108
5 | C#Cc1cccc(Nc2ncnc3cc4c(cc23)OCCOCCOCCO4)c1 [Icotinib] | 96.1% and 94% | 94.2 | 92.4 | 98.3 | 92.3 | 98.4 | 94.9 | 94.5
6 | CS(=O)(=O)c1cccc(C[C@H](NC(=O)c2c(Cl)cc3c(c2Cl)CCN(C(=O)c2ccc4ccoc4c2)C3)C(=O)O)c1 [Lifitegrast] | 96.8% and 97% | 90.3 | 90.5 | 102 | 93.7 | 96.6 | 92.2 | 94.9
7 | CNC(=O)c1ccc2cc([C@@]3(O)CCn4cncc43)ccc2c1 [TAK-700 (Orteronel)] | 107% and 98.8% | 97.3 | 93.2 | 105 | 101 | 100 | 95.6 | 104
8 | Cn1sc(=O)n(Cc2ccccc2)c1=O | 0.36% and 9.05% | 0.35 | 0.8 | 0.14 | 0.12 | 0.54 | 0.07 | 0.09
9 | COc1ccc(Cl)cc1C(=O)NCCc1ccc(S(=O)(=O)NC(=O)NC2CCCCC2)cc1 [Glyburide (Glibenclamide)] | 107% and 98.6% | 110 | 106 | 120 | 108 | 103 | 98.8 | 104
10 | CN(CCO)CC(O)Cn1cnc2c1c(=O)n(C)c(=O)n2C (stereo unspecified) [Xanthinol Nicotinate] | 99.3% and 90.3% | 97.9 | 98.2 | 105 | 95.4 | 97.7 | 73.7 | 90.5
11 | Cc1nc2n(c(=O)c1CCN1CCC(c3noc4cc(F)ccc34)CC1)CCCC2O (stereo unspecified) [Paliperidone] | 84.4% and 93.4% | 80.7 | 90.2 | 93.2 | 83.5 | 91.8 | 89 | 91.2
12 | CCc1c2c(nc3ccc(O)cc13)-c1cc3c(c(=O)n1C2)COC(=O)[C@]3(O)CC | 10.1% and 21.4% | 13.4 | 5.36 | 3.23 | 1.02 | 0.95 | 0.48 | 1.9
13 | CCc1nc(N)nc(N)c1-c1ccc(Cl)cc1 [Pyrimethamine] | 73.7% and 96.8% | 36.4 | 95.2 | 99.7 | 102 | 92.3 | 107 | 102
14 | CC(=O)OCC(CCn1cnc2cnc(N)nc21)COC(C)=O [Famciclovir (Famvir)] | 103% and 95.1% | 90.8 | 99.7 | 104 | 99.3 | 97.5 | 94.7 | 98
15 | Cc1cc(/N=N/c2ccc(S(=O)(=O)Nc3ccccn3)cc2)c(N)cc1O | 76.8% and 80.2% | 79.7 | 56.9 | 53.3 | 36.3 | 34.8 | 26.2 | 48.7
16 | N#Cc1c(NC(=O)c2cccc3ccccc23)sc2c1CCCC2 [JNK inhibitor IX] | 16.2% and 37.1% | 34.9 | 6.04 | 9.03 | 14.5 | 3.68 | 8.78 | 12.3
17 | CN1CCN(c2ccc(-c3ccncc3-c3cc(F)c(O)c(F)c3)cc2)CC1 | 94.2% and 97.1% | 95.9 | 80.1 | 85.4 | 66.4 | 88.8 | 99.5 | 91.1
18 | O=C(Nc1cccc(C(F)(F)F)c1)c1cccc2cc(Oc3cc(CO)ncn3)ccc12 | 80.8% and 91.3% | 87.8 | 101 | 121 | 86.9 | 98.6 | 90.7 | 96.3
19 | CC1(C)CC(=O)c2c(C(F)(F)F)nn(-c3ccc(C(N)=O)c(N[C@H]4CC[C@H](OC(=O)CN)CC4)c3)c2C1 | 21.8% and 27.1% | 25.3 | 29.4 | 24.4 | 2.89 | 4.44 | 14.6 | 22.1
20 | CC(=O)OCC1=C[C@@H]2OC(=O)C3=CO[C@@H](O[C@@H]4O[C@H](CO)[C@@H](O)[C@H](O)[C@H]4O)[C@H]1[C@@H]32 [Asperulosid] | 83.4% and 85.5% | 85.5 | 85.2 | 94.3 | 85 | 88 | 88.5 | 113
21 | Cc1ccccc1C(=O)Nc1ccc(C(=O)N2CCCC(O)c3cc(Cl)ccc32)c(C)c1 (stereo unspecified) | 89.3% and 84.8% | 85.7 | 80.7 | 99.9 | 84.2 | 91.7 | 91.6 | 83

Row | SMILES | cell viability ([1]; SRSF2 genotype: SRSF2 P95H/wt) | cell viability ([1]; SRSF2 genotype: SRSF2 wt/wt) [%] | cell viability ([2]; SRSF2 genotype: SRSF2 P95H/wt) [%] | cell viability ([2]; SRSF2 genotype: SRSF2 wt/wt) [%] | cell viability ([3]; SRSF2 genotype: SRSF2 P95H/wt) [%] | cell viability ([3]; SRSF2 genotype: SRSF2 wt/wt) [%] | cell viability ([4]; SRSF2 genotype: P95H/wt) [%] | cell viability ([4]; SRSF2 genotype: wt/wt) [%]
22 | CNCc1ccc(-c2[nH]c3cc(F)cc4c3c2CCNC4=O)cc1 | 94% and 103% | 97.8 | 84.7 | 86.7 | 50 | 29.4 | 44.2 | 55.8
23 | Cc1ccc2c(c1)C(=O)C1(O)CCN(c3ccccc3)C1=N2 (single isomer, unassigned; (-)) [(-)-Blebbistatin] | 93.5% and 92.5% | 94 | 88.4 | 98.6 | 61.3 | 60.7 | 80.5 | 90.4
24 | Cc1ccc(NS(=O)(=O)c2ccc3c(c2)C2C=CCC2C(c2ccc(C(=O)O)cc2)N3)cc1C (stereo unspecified) | 108% and 98.9% | 110 | 102 | 101 | 106 | 104 | 103 | 117
25 | COc1cc(O)c(CC=C(C)C)c2c1C(=O)CC(c1ccc(O)cc1)O2 (stereo unspecified) [Isoxanthohumol] | 83.1% and 81.6% | 78.3 | 94.3 | 82.2 | 94.7 | 97.7 | 93.7 | 93
26 | COc1cc2nccc(Oc3ccc(NC(=O)NC4CC4)c(Cl)c3)c2cc1C(N)=O [E7080 (Lenvatinib)] | 63.7% and 82.7% | 67.5 | 83.9 | 89.3 | 34.6 | 28.1 | 50.9 | 56.1
27 | c1ccc(CNc2nc(NCc3ccccc3)c3ccccc3n2)cc1 | 17.4% and 10.9% | 12.4 | 0.92 | 11 | 0.16 | 0.16 | 0.21 | 0.19
28 | CCN1CCCC1CNC(=O)c1cc(S(=O)(=O)CC)c(N)cc1OC (stereo unspecified) [Amisulpride] | 104% and 101% | 105 | 102 | 107 | 109 | 108 | 109 | 110
29 | O=c1cc(N2CCOCC2)oc2c1ccc1ccccc12 | 96.7% and 102% | 99.6 | 93.3 | 102 | 89.2 | 96.7 | 87.6 | 96.7
30 | COc1cc(C(=O)OCCCCNC(=N)N)cc(OC)c1O [Leonurine] | 105% and 99% | 95.2 | 98.4 | 112 | 95.2 | 104 | 94.4 | 107
31 | CCn1nc(C2CCN(C(=O)CCO)CC2)nc1-c1cnc(N)c(-c2nnc(C(C)(C)C)o2)n1 | 97.5% and 109% | 104 | 57.5 | 50.7 | 38.2 | 50.8 | 21.3 | 34.6
32 | CN(C)CCC[C@@]1(c2ccc(F)cc2)OCc2cc(C#N)ccc21 [Escitalopram Oxalate] | 87.5% and 88.8% | 92.8 | 85.4 | 91.1 | 89.4 | 93.7 | 89.2 | 88.4
33 | CC(C)(O[C@@H]1O[C@H](CO)[C@@H](O)[C@H](O)[C@H]1O)[C@H]1Cc2cc3ccc(=O)oc3cc2O1 [Nodakenin] | 101% and 107% | 109 | 98.7 | 101 | 110 | 100 | 106 | 103
34 | CC(C)(C)c1cc(NC(=O)Nc2ccc(Oc3ccnc4[nH]c(=O)cnc34)cc2F)n(-c2ccccc2)n1 | 30% and 44% | 25.7 | 14.6 | 9.05 | 7.07 | 2.65 | 6.64 | 15.8
35 | CC12CCC(C1)C(C)(C)C2O (stereo unspecified) [Fenchyl Alcohol] | 105% and 94.5% | 91.5 | 89.9 | 100 | 96.4 | 96.6 | 91.5 | 89.1
36 | Cc1cccc(C)c1OCC(=O)N[C@@H](Cc1ccccc1)[C@@H](O)C[C@H](Cc1ccccc1)NC(=O)[C@H](C(C)C)N1CCCNC1=O [Lopinavir (ABT-378)] | 85.5% and 94.8% | 86.7 | 97.4 | 98.2 | 92.2 | 102 | 97.3 | 92.2
37 | CC(C)(C)NC(=O)c1cncn1C1CCN(c2ccc(-c3nnc(C(F)(F)F)o3)cn2)CC1 | 69% and 57.2% | 63.8 | 53.1 | 64.5 | 56.7 | 45.7 | 8.34 | 20.6
38 | COc1ccc([C@]2(C#N)CC[C@@H](C(=O)O)CC2)cc1OC1CCCC1 | 96.5% and 91.9% | 99.1 | 93.8 | 110 | 94.8 | 100 | 95.6 | 102
39 | COc1cc2c(c(OC)c1OC)-c1c(cc3c(c1OC)OCO3)CC(C)C(C)C2 (stereo unspecified) [Schisandrin B] | 76.4% and 76% | 74.8 | 71.8 | 86 | 73 | 76.2 | 90.8 | 84.9
40 | N#CSc1cc(SC#N)c(N)nc1N | 8.53% and 15.5% | 33.9 | 4.65 | 1.5 | 3.35 | 0.44 | 0.31 | 0.95
41 | C#C[C@]1(O)CC[C@H]2[C@@H]3CCC4=CC(=O)CC[C@@H]4[C@H]3CC[C@@]21CC [Levonorgestrel (Levonelle)] | 104% and 102% | 101 | 95.7 | 109 | 104 | 103 | 105 | 108
42 | CCCNC(=O)C1OC1C(=O)NC(C(=O)N1CCCC1C(=O)OC)C(C)CC (stereo unspecified) [CA-074 methyl ester (CA-074 Me)] | 76.9% and 62.3% | 70.2 | 66 | 90.1 | 18.2 | 11.8 | 25.6 | 24.1
